Measured values: publication PMC7862700, “An all-to-all approach to the identification of sequence-specific readers for epigenetic DNA modifications on cytosine”

Experiments:
Experiment in all cases: DAPPL (digital affinity profiling via proximity ligation, sequencing); 10 mM Tris-HCl pH 7.5, 50 mM NaCl, 1 mM DTT, 4% glycerol, room temperature, 30 min; GST-TFs on glutathione beads, 16-mer random dsDNA library, 0.1% formaldehyde crosslink after washing; high values mean tight binding
FEV = target: T1, FEV (Homo sapiens, UniProt Q99581 1-238); conditions: protein: recombinant; tags: N-terminal GST; dsDNA, one strand shown
T1 sequence: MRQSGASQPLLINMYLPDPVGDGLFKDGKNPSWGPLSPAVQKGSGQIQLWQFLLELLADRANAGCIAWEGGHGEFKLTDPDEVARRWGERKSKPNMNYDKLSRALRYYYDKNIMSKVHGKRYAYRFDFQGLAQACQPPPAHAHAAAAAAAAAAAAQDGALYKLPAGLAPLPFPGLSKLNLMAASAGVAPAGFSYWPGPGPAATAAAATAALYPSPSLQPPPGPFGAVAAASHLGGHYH
Procedure, shortened: (§1)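 GST fusions of human transcription factors were expressed in yeast and captured with glutathione beads. Once given DNA barcodes and pooled alongside a tag-only sample, they were incubated for 30 min at room temperature with 200 nmole of a random double-stranded 16-mer DNA library in Tris/NaCl/DTT/glycerol buffer, then washed, crosslinked (0.1% formaldehyde), proximity-ligated, PCR-amplified and sequenced on an Illumina NextSeq500. The binding signal of each hexamer is its read frequency for a factor divided by its frequency for the tag-only sample.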

ETV5 = ETV5 (Homo sapiens, UniProt P41161 1-510); conditions: protein: recombinant; tags: N-terminal GST; dsDNA, one strand shown
Procedure, shortened: as §1

HSF1 = HSF1 (Homo sapiens, UniProt Q00613 1-529); conditions: protein: recombinant; tags: N-terminal GST; chain copies: 3; dsDNA, one strand shown
Procedure, shortened: as §1

SPIC = target: T2, SPIC (Homo sapiens, UniProt Q8N5J4 1-248); conditions: protein: recombinant; tags: N-terminal GST; dsDNA, one strand shown
T2 sequence: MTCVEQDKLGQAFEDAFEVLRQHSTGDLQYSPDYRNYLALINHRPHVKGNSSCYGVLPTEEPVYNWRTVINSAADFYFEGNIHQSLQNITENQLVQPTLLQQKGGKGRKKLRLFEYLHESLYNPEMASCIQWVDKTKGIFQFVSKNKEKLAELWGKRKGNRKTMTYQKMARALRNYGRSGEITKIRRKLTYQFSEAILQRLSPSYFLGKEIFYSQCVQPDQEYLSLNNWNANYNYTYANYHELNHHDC
Procedure, shortened: as §1

ELF4 = ELF4 (Homo sapiens, UniProt Q99607 1-663); conditions: protein: recombinant; tags: N-terminal GST; dsDNA, one strand shown
Procedure, shortened: as §1

ELK4 = target: T3, ELK4 (Homo sapiens, UniProt P28324-2 1-405); conditions: protein: recombinant; tags: N-terminal GST; dsDNA, one strand shown
T3 sequence: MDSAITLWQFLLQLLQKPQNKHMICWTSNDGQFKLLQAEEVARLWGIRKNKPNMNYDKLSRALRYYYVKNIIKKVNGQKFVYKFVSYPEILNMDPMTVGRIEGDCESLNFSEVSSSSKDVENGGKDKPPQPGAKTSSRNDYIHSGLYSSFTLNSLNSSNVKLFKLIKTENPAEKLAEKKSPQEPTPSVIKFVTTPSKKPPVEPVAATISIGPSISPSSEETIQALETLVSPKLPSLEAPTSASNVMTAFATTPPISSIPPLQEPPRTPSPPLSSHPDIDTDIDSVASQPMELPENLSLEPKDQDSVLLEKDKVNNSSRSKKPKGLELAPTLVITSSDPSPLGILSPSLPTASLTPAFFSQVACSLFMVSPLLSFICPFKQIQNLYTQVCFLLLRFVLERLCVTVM
Procedure, shortened: as §1

ETV2 = target: T4, ETV2 (Homo sapiens, UniProt O00321 1-342); conditions: protein: recombinant; tags: N-terminal GST; dsDNA, one strand shown
T4 sequence: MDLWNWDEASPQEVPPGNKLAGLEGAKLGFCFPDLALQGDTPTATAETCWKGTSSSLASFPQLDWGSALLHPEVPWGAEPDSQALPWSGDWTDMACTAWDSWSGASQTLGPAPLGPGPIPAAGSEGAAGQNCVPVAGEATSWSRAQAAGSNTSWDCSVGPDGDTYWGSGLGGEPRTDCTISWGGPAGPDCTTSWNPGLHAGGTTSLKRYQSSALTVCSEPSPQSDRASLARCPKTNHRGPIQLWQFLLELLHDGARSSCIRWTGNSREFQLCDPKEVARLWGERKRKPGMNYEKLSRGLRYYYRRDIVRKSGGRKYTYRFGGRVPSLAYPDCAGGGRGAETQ
Procedure, shortened: as §1

ELF3 = target: T5, ELF3 (Homo sapiens, UniProt P78545 1-371); conditions: protein: recombinant; tags: N-terminal GST; dsDNA, one strand shown
T5 sequence: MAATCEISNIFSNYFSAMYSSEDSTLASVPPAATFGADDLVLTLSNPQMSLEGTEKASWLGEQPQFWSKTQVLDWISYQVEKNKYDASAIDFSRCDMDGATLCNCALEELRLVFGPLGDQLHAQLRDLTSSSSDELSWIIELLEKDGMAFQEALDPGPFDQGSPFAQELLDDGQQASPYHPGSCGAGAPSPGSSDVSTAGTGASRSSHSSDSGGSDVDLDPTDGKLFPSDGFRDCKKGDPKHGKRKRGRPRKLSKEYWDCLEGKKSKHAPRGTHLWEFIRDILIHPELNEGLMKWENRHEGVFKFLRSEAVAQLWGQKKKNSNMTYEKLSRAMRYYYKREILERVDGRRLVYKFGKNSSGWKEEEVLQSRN
Procedure, shortened: as §1

CRX = CRX (Homo sapiens, UniProt O43186 1-299); conditions: protein: recombinant; tags: N-terminal GST; dsDNA, one strand shown
Procedure, shortened: as §1

ETV1 = ETV1 (Homo sapiens, UniProt P50549 1-477); conditions: protein: recombinant; tags: N-terminal GST; dsDNA, one strand shown
Procedure, shortened: as §1

Sequence of HSF1 (Q00613 whole entry): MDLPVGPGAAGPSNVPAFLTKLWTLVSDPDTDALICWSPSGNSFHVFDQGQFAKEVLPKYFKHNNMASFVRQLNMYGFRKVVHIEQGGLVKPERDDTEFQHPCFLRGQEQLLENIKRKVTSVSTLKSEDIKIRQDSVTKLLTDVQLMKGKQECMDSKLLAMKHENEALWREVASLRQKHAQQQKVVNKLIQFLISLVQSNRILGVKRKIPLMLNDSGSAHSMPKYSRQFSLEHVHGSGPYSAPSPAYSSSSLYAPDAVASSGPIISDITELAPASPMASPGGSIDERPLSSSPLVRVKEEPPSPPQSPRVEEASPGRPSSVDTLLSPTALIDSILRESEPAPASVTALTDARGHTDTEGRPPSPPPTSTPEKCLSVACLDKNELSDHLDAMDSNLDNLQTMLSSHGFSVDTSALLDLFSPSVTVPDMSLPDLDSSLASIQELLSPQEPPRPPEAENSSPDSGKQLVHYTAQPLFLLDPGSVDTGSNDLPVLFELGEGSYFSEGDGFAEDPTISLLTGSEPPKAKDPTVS
Sequence of CRX (O43186 whole entry): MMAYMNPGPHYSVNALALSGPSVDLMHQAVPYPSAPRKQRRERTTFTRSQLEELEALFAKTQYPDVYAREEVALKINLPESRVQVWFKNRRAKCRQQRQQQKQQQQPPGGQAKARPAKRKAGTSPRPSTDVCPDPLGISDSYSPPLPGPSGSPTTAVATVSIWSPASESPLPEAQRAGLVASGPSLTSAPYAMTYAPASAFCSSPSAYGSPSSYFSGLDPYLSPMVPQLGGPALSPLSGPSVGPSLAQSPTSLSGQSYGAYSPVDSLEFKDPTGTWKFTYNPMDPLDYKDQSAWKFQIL
Sequence of ELF4 (Q99607 whole entry): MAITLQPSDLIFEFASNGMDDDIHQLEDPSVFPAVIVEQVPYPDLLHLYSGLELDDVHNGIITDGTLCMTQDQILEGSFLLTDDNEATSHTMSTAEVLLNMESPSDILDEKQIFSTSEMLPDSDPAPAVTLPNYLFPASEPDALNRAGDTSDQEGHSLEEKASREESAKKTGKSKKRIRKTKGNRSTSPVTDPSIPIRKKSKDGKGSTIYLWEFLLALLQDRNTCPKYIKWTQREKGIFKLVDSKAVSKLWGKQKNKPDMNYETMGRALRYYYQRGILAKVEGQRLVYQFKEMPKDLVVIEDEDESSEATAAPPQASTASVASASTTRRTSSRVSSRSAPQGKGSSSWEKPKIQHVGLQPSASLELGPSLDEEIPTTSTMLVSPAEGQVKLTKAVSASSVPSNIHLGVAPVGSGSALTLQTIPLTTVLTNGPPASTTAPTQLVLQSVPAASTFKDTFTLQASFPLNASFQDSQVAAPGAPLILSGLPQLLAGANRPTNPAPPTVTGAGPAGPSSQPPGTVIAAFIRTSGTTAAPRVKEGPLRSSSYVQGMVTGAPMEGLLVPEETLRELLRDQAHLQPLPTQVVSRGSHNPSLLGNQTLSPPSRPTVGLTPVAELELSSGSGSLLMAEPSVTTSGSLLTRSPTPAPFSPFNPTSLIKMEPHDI
Sequence of ETV5 (P41161 whole entry): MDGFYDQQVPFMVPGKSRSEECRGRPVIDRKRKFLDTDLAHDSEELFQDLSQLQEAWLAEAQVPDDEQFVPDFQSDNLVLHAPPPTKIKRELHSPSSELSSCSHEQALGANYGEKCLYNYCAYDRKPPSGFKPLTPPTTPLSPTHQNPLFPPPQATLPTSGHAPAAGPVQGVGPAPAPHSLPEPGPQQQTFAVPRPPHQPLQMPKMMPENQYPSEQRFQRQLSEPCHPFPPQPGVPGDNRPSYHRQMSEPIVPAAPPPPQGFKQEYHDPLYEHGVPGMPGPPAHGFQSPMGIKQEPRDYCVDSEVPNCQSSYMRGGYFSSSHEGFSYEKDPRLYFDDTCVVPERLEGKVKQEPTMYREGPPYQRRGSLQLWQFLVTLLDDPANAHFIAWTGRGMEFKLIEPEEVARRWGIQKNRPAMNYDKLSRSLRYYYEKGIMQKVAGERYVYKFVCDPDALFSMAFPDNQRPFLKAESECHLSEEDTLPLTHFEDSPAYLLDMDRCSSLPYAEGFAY
Sequence of ETV1 (P50549 whole entry): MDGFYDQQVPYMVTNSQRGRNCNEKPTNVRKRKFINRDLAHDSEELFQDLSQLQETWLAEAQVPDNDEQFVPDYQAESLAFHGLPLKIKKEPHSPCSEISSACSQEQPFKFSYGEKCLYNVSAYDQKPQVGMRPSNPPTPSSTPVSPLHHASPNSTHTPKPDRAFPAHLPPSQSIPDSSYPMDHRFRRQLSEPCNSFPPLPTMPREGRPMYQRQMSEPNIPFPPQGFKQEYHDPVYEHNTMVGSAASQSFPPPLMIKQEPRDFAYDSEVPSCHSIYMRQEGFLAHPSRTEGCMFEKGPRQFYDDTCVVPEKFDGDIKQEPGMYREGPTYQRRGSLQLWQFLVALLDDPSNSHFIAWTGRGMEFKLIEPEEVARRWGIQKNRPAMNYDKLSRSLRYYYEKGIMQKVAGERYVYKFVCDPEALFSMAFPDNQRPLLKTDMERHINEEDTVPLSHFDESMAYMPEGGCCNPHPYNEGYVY

| Sequence | binding signal (FEV) | binding signal (ETV5) | binding signal (HSF1) | binding signal (SPIC) | binding signal (ELF4) | binding signal (ELK4) | binding signal (ETV2) | binding signal (ELF3) | binding signal (CRX) | binding signal (ETV1) |
| --- | --- | --- | --- | --- | --- | --- | --- | --- | --- | --- |
| AAACTA | 1.29 fold enrichment (6-mer frequency, TF over GST control) | 1.3 fold enrichment (6-mer frequency, TF over GST control) | 1.31 fold enrichment (6-mer frequency, TF over GST control) | 1.18 fold enrichment (6-mer frequency, TF over GST control) | 1.33 fold enrichment (6-mer frequency, TF over GST control) | 1.22 fold enrichment (6-mer frequency, TF over GST control) | 1.29 fold enrichment (6-mer frequency, TF over GST control) | 1.09 fold enrichment (6-mer frequency, TF over GST control) | 1.35 fold enrichment (6-mer frequency, TF over GST control) | 1.36 fold enrichment (6-mer frequency, TF over GST control) |
| TTTCAG | 1.3 fold enrichment (6-mer frequency, TF over GST control) | 1.28 fold enrichment (6-mer frequency, TF over GST control) | 1.3 fold enrichment (6-mer frequency, TF over GST control) | 1.14 fold enrichment (6-mer frequency, TF over GST control) | 1.33 fold enrichment (6-mer frequency, TF over GST control) | 1.38 fold enrichment (6-mer frequency, TF over GST control) | 1.43 fold enrichment (6-mer frequency, TF over GST control) | 1.24 fold enrichment (6-mer frequency, TF over GST control) | 1.31 fold enrichment (6-mer frequency, TF over GST control) | 1.39 fold enrichment (6-mer frequency, TF over GST control) |
| ATAATA | 1.17 fold enrichment (6-mer frequency, TF over GST control) | 1.18 fold enrichment (6-mer frequency, TF over GST control) | 1.67 fold enrichment (6-mer frequency, TF over GST control) | 1.21 fold enrichment (6-mer frequency, TF over GST control) | 1.14 fold enrichment (6-mer frequency, TF over GST control) | 1.14 fold enrichment (6-mer frequency, TF over GST control) | 1.1 fold enrichment (6-mer frequency, TF over GST control) | 1.15 fold enrichment (6-mer frequency, TF over GST control) | 2.14 fold enrichment (6-mer frequency, TF over GST control) | 1.17 fold enrichment (6-mer frequency, TF over GST control) |
| AATGCG | 1.27 fold enrichment (6-mer frequency, TF over GST control) | 1.2 fold enrichment (6-mer frequency, TF over GST control) | 1.13 fold enrichment (6-mer frequency, TF over GST control) | 1.22 fold enrichment (6-mer frequency, TF over GST control) | 1.33 fold enrichment (6-mer frequency, TF over GST control) | 1.25 fold enrichment (6-mer frequency, TF over GST control) | 1.34 fold enrichment (6-mer frequency, TF over GST control) | 1.43 fold enrichment (6-mer frequency, TF over GST control) | 1.36 fold enrichment (6-mer frequency, TF over GST control) | 1.3 fold enrichment (6-mer frequency, TF over GST control) |
| CTCTGC | 1.5 fold enrichment (6-mer frequency, TF over GST control) | 1.49 fold enrichment (6-mer frequency, TF over GST control) | 1.25 fold enrichment (6-mer frequency, TF over GST control) | 1.55 fold enrichment (6-mer frequency, TF over GST control) | 1.61 fold enrichment (6-mer frequency, TF over GST control) | 1.86 fold enrichment (6-mer frequency, TF over GST control) | 1.43 fold enrichment (6-mer frequency, TF over GST control) | 1.56 fold enrichment (6-mer frequency, TF over GST control) | 1.2 fold enrichment (6-mer frequency, TF over GST control) | 1.64 fold enrichment (6-mer frequency, TF over GST control) |
| CCTAAA | 1.27 fold enrichment (6-mer frequency, TF over GST control) | 1.33 fold enrichment (6-mer frequency, TF over GST control) | 1.37 fold enrichment (6-mer frequency, TF over GST control) | 1.32 fold enrichment (6-mer frequency, TF over GST control) | 1.35 fold enrichment (6-mer frequency, TF over GST control) | 1.29 fold enrichment (6-mer frequency, TF over GST control) | 1.25 fold enrichment (6-mer frequency, TF over GST control) | 1.4 fold enrichment (6-mer frequency, TF over GST control) | 1.61 fold enrichment (6-mer frequency, TF over GST control) | 1.31 fold enrichment (6-mer frequency, TF over GST control) |
| CTTGCG | 1.32 fold enrichment (6-mer frequency, TF over GST control) | 1.36 fold enrichment (6-mer frequency, TF over GST control) | 1.26 fold enrichment (6-mer frequency, TF over GST control) | 1.3 fold enrichment (6-mer frequency, TF over GST control) | 1.27 fold enrichment (6-mer frequency, TF over GST control) | 1.51 fold enrichment (6-mer frequency, TF over GST control) | 1.29 fold enrichment (6-mer frequency, TF over GST control) | 1.46 fold enrichment (6-mer frequency, TF over GST control) | 1.13 fold enrichment (6-mer frequency, TF over GST control) | 1.41 fold enrichment (6-mer frequency, TF over GST control) |
